Composite z-score and z-score data for 15 compounds are collected here from PubChem BioAssay.

Calls of active or inactive are those of the source.

The subject of test [1] is PRMT1 (protein arginine N-methyltransferase 1). Nature of the test: small molecules binding arginine methyltransferase PRMT1 – biochemical, small-molecule microarray, 635 nm fluorescence, primary screen (AID 1088).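 Also: binding of Prmt1 protein to compounds spotted on small-molecule microarray slides.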 The following applies: higher = more signal.
Test [2] can be described thus: growth effects on S. cerevisiae YJM789 – YJM789 clinical isolate, OD600, 24 h, basal, primary screen (AID 1089).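 Also: growth of clinical yeast isolate S. cerevisiae YJM 789 seeded 1000 cells per well; test concentration not given here.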 As to conditions: higher = more signal, called active from +8 up or from −8 down.
Test [3] in a line: S. pombe growth modifiers, basal conditions – strain 972, OD600, 24 h, no modulator, primary screen (AID 1090).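 Also: basal condition with compound alone and no growth modifier present; test concentration not given here.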 As to conditions: S. pombe 972 growth, higher = more signal, called active from +8 up or from −8 down.
Test [4] can be described thus: budding yeast growth modifiers under rapamycin – strain BY4716, OD600, 96 h, primary screen (AID 1091). Also: test concentration not given here. As to conditions: S. cerevisiae BY4716 + rapamycin, higher = more signal, called active from +8 up or from −8 down.
For test [5], the target named is Torsin-1A-interacting protein 2 (Homo sapiens) (UniProt Q8NFQ8). Nature of the test: small molecules binding lysate-expressed LULL1 – cell lysate, human LULL1 lysate, 635/667 nm fluorescence, primary screen (AID 1092).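 Also: probe is lysate of COS7 cells overexpressing human LULL1; score merges per-feature 667 nm fluorescence with signal-to-noise.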 As to conditions: small-molecule microarray, hLULL1 lysate binding, 635 nm fluorescence; higher = more signal.
A short description of test [6]: optical density change of DRC41 E. coli – strain DRC41, OD650, 24 h, E. coli filamentation project, primary screen (AID 1093).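 Also: MC1000 strain lacking acrAB efflux and sulA so SOS filamentation is blocked; test concentration not given here.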 The following applies: E. coli DRC41 growth, higher = more signal, called active from +8 up or from −8 down.
Test [7] is described as follows: probe aLefty2 binding to arrayed compounds – biochemical, biotinylated probe, 635/667 nm fluorescence, primary screen (AID 1094).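 Also: score merges spot fluorescence near 667 nm with spot signal-to-noise ratio.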 As to conditions: small-molecule microarray, higher = more signal.
Test [8] deals with Noggin (protein binding on small-molecule microarray). Nature of the test: small molecules binding Noggin protein – biochemical, 635/667 nm fluorescence, primary screen (AID 1095).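 Also: score merges 667 nm feature fluorescence with signal to noise over triplicate slides.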 The following applies: 635 nm fluorescence, higher = more signal.
In test [9] the target is Neurogenic locus notch homolog protein 3 (Homo sapiens) (UniProt Q9UM47). As to the kind of experiment: small molecules binding NOTCH3 protein – biochemical, 635/667 nm fluorescence, primary screen (AID 1096). As to conditions: small-molecule microarray, 635 nm fluorescence, higher = more signal.
The nature of test [10]: probe aEGFR binding to arrayed compounds – biochemical, biotinylated probe, 635/667 nm fluorescence, primary screen (AID 1097).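 Also: probe is a biotinylated anti-EGFR antibody binding compounds printed on slides; score combines fluorescence near 667 nm and signal to noise of each spot.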 The following applies: small-molecule microarray, higher = more signal.

Torsin-1A-interacting protein 2 (Homo sapiens), sequence (Q8NFQ8 whole entry, looked up): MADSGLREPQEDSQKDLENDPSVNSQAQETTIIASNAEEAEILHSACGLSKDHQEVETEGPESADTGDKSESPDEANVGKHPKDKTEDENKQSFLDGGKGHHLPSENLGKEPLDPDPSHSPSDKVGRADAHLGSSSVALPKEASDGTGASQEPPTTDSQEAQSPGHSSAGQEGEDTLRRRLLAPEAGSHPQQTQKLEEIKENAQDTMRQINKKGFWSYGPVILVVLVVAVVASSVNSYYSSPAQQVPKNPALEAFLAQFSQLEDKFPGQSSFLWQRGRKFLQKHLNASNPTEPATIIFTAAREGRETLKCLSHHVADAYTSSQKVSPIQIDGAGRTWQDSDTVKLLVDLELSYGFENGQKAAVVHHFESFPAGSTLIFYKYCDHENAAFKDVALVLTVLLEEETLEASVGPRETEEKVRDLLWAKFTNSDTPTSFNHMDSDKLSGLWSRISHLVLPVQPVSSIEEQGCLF
Neurogenic locus notch homolog protein 3 (Homo sapiens), sequence (Q9UM47 whole entry, looked up): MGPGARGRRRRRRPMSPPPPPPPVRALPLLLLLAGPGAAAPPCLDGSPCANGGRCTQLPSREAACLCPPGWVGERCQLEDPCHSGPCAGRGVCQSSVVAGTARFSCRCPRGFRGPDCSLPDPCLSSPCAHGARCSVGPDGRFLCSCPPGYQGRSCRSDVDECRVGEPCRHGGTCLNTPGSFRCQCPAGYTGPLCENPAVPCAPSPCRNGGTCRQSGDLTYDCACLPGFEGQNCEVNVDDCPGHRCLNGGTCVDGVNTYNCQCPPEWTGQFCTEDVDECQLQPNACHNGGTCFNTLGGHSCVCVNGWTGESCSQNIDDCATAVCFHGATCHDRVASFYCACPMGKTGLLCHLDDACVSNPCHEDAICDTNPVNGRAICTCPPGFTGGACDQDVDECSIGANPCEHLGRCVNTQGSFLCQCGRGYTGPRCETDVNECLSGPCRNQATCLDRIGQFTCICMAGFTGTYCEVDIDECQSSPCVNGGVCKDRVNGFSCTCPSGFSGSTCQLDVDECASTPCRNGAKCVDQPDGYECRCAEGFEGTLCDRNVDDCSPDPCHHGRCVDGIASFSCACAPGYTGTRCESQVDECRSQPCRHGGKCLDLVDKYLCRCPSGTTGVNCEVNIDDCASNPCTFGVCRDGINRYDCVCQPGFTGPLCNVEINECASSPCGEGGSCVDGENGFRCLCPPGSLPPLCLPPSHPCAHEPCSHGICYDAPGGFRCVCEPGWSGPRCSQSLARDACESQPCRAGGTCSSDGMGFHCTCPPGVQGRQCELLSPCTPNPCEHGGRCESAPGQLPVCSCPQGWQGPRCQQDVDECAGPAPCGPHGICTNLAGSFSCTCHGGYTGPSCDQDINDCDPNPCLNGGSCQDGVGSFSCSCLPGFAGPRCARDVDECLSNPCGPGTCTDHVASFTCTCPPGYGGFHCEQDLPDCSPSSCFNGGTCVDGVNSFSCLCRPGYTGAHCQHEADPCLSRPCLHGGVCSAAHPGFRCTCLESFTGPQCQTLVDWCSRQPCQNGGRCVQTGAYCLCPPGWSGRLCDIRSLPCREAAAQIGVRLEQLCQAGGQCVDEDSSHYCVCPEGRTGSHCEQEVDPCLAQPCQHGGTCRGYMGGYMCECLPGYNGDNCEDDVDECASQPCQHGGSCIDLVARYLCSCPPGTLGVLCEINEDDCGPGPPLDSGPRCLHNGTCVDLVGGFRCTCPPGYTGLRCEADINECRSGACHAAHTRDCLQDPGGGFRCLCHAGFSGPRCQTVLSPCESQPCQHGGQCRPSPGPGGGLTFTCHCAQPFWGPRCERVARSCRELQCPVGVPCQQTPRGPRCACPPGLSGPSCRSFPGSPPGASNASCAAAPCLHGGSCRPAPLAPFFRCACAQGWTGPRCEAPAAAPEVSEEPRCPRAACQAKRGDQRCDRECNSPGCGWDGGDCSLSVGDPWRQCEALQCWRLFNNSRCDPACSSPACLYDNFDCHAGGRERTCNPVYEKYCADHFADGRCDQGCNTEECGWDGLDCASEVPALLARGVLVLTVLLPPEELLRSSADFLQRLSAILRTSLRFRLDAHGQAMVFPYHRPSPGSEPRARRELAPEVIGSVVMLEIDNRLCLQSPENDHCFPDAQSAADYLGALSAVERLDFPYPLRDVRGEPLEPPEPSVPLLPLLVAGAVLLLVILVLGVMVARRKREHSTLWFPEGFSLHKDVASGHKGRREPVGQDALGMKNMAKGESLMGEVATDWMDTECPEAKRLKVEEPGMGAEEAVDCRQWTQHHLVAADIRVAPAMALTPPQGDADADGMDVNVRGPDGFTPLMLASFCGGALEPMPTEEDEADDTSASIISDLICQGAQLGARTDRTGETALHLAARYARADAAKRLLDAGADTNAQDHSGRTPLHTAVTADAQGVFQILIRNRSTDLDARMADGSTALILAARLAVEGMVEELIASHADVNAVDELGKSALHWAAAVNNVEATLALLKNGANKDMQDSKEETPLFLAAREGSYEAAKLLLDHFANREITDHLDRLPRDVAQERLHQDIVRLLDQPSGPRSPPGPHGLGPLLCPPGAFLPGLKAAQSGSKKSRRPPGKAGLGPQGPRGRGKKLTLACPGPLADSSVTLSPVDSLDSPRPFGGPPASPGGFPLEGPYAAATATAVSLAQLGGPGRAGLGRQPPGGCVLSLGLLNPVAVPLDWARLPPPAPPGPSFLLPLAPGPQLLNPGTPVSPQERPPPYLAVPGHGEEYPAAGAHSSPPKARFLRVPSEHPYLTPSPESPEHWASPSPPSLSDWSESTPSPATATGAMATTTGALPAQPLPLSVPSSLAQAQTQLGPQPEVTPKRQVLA

Take `COc1ccc(CCNC(=O)[C@@]2(Sc3ccc(C)cc3)CC(=O)N(Cc3cc(C(F)(F)F)cc(C(F)(F)F)c3)[C@@H]2c2ccc(CO)cc2I)cc1`: the composite z-score is 1.46 in test [1]; 1.94 in test [5]; -0.0208 in test [7]; -0.299 in [8]; -0.0768 in test [9]; -0.24 in test [10]. Besides, the z-score was -2.62 (inactive) in [2], -3.09 (inactive) in test [3], 2.1 (inactive) in test [4] and 0.152 (inactive) in [6].
Consider `CCCc1cccc(=O)o1`, for which the composite z-score in [1] is 0.804; in test [5], 1.17; in test [7], -0.0475; in [8] it was 0.614; in [9] it was 0.363; in test [10], 0.0276. For the same compound, the z-score in test [2] is -0.91 (inactive); in test [3], 0.641 (inactive); in test [4] it was -0.467 (inactive); in test [6], -0.454 (inactive).
As to `CN1C(=O)[C@@]2(CCS(=O)(=O)c3ccccc3)N=C(c3ccc(OCCCO)cc3)O[C@H]2c2ccccc21`, the composite z-score is 1.53 in test [1]; 3.05 in test [5]; 0.276 in test [7]; 0.931 in test [8]; 0.377 in test [9]; -0.0493 in test [10]. Moreover, the z-score in test [2] was -0.175 (inactive); in test [3] it was -0.585 (inactive); in [4], 2.05 (inactive); in test [6] it was 0.708 (inactive).
In the case of `O=C1OCCC=C[C@H]2OC34C=CCN(c5ccc(Cl)cc5)C(=O)[C@H]3N(CCCCCO)C(=O)[C@@H]4C12` (stereo not given in full), the composite z-score in test [1] was 0.536; in [5] it was 2.68; in test [7], 0.0636; in test [8], -0.261; in [9], 0.0841; in test [10], -0.0671. Further, the z-score in [2] was -0.579 (inactive); in [3] it was -1.99 (inactive); in [4], -0.54 (inactive); in [6] it was 1.71 (inactive).
On to `C=CCOC(=O)[C@@H]1[C@H]2C(=O)O[C@H](c3ccccc3)[C@H](c3ccccc3)N2[C@H](c2ccc(OCCOC(=O)[C@H]3C[C@H]4C(=O)N[C@@H](CCCC[N+](C)(C)C)C(=O)N4[C@H]3c3ccc(O)cc3)cc2)[C@@]12C(=O)Nc1ccc(I)cc12`, for which the composite z-score is 1.53 in test [1]; 2.64 in test [5]; -0.126 in [7]; 1.94 in test [8]; 1.05 in test [9]; -0.027 in test [10]. Besides, the z-score in [2] is 1.86 (inactive); in [3], 1.49 (inactive); in [4], 4.28 (inactive); in [6] it was -0.0021 (inactive).
With `COCCOC(=O)N1C(=O)[C@@]2(c3cc(C#CC4(O)CCCCCC4)ccc31)[C@H](c1ccccc1OCCO)N1[C@H](c3ccccc3)[C@H](c3ccccc3)OC(=O)[C@H]1[C@@H]2C(N)=O`, the composite z-score was 1.54 in test [1]; 2.24 in test [5]; -0.102 in test [7]; 1.06 in [8]; 1.05 in [9]; 0.0254 in test [10]. In addition, the z-score in test [2] is 1.74 (inactive); in [3], 0.699 (inactive); in [4], 5.17 (inactive); in test [6] it was -0.175 (inactive).
Turning to `CCOC(=O)C1=CC[C@@H](c2ccccc2)N(S(=O)(=O)c2ccc(C)cc2)C1`, the composite z-score in test [1] was -0.363; in test [5], 0.353; in test [7], 0.365; in [8], -0.0914; in [9], -0.198; in test [10], -0.0521. For the same compound, the z-score in test [2] was 0.483 (inactive); in test [3] it was 1.09 (inactive); in test [4], 2.72 (inactive); in [6] it was -0.855 (inactive).
In the case of `CCCC[C@@H]1C[C@H]1[C@@H](NC(=O)c1cccnc1)c1ccc(-c2ccccc2)cc1`, the composite z-score is -0.537 in test [1]; -0.795 in test [5]; 0.009 in test [7]; 1.01 in [8]; -0.476 in [9]; -0.345 in test [10]. The z-score in test [2] was -1.27 (inactive); in test [3], -15.7 (active); in test [4], -2.6 (inactive); in test [6], -0.919 (inactive).
As for `C=CC[C@@]12N=C(c3ccc(OCCCO)cc3)O[C@@H]1c1ccccc1N(CCS(=O)(=O)c1ccccc1)C2=O`, the composite z-score was 1.55 in [1]; 2.34 in test [5]; -0.291 in test [7]; 1.28 in [8]; 1.13 in test [9]; 0.0153 in [10]. The z-score in [2] was -0.484 (inactive); in [3], -1.56 (inactive); in [4], 0.793 (inactive); in test [6] it was 1.45 (inactive).
Turning to `O=C1c2ccccc2[C@](Cc2ccccc2I)(C(=O)NCc2ccccc2)[C@H](c2ccc(CO)cc2)N1C1CCCCC1`, the composite z-score in [1] turned out to be 1.27; in test [5], 1.78; in test [7] it was 0.117; in test [8], 1.32; in [9], 0.918; in [10], 0.494. The z-score was -0.0116 (inactive) in test [2], -1.32 (inactive) in [3], -0.0677 (inactive) in test [4] and -0.403 (inactive) in [6].
`COC(=O)[C@@]1(Cc2ccc(OC)cc2)[C@H]2c3cc(C(=O)N(C)C)n(Cc4ccccc4)c3C[C@H]2CN1C(=O)c1ccccc1`: the composite z-score in test [1] is -0.0018; in [5], 1.84; in [7], 0.0241; in test [8], 0.337; in [9], 0.0263; in test [10], -0.254. Also, the z-score in test [2] was 0.0364 (inactive); in test [3] it was -0.55 (inactive); in test [4] it was -1.42 (inactive); in test [6] it was -0.869 (inactive).
In the case of `COCCCNC(=O)[C@@]1(Sc2ccc(C)cc2)CC(=O)N(Cc2cc(C(F)(F)F)cc(C(F)(F)F)c2)[C@@H]1c1ccc(CO)cc1`, the composite z-score in [1] is 1.54; in test [5], 1.46; in [7], -0.0927; in [8], 1.6; in [9], 0.715; in test [10] it was -0.0531. Moreover, the z-score in test [2] is -0.157 (inactive); in [3], -1.51 (inactive); in test [4], -1.11 (inactive); in test [6], -0.296 (inactive).
With `C=C(COC)/C(=C/C[C@@H](OC(=O)c1ccncc1)c1ccc(OCCO)cc1)c1cnc2ccccc2c1`, the composite z-score in [1] is 1.54; in [5], 2.55; in [7], -0.0802; in [8] it was 1.54; in test [9], 1.01; in [10], -0.0531. The z-score is -2.16 (inactive) in [2], -1.05 (inactive) in [3], -0.263 (inactive) in test [4] and 1.12 (inactive) in test [6].
Regarding `C[C@H]1ON(c2ccc(C(=O)OC(C)(C)C)cc2)[C@@H](c2ccc(O)cc2)[C@@H]1C(=O)N1C(=O)OC[C@@H]1c1ccccc1`, the composite z-score in test [1] was 1.51; in [5] it was 1.69; in test [7] it was -0.33; in test [8], 0.819; in [9], 1.05; in test [10], -0.0315. Also, the z-score in test [2] was 0.657 (inactive); in test [3], -1.95 (inactive); in [4] it was 31.6 (active); in test [6], -0.661 (inactive).
On to `CON(C)C(=O)C=C1C[C@@H](c2cccc(Cl)c2)O[C@@H](c2cccc(Cl)c2)O1`, for which the composite z-score is 0.945 in [1]; 0.989 in [5]; -0.0309 in [7]; 0.407 in [8]; 0.121 in test [9]; -0.0769 in test [10]. The z-score in test [2] is 0.37 (inactive); in test [3], -0.873 (inactive); in [4], 6.28 (inactive); in [6], -0.168 (inactive).
